About 79,000 compounds went through this panel and 15% of them were active in at least one assay; those are over-represented in the sample as a whole. Unmarked numbers belong to inactive results. Activity calls are given as the source filed them. Cut-off read from the data, not from the text of the source: active = growth inhibition above about 70%; inactive = the rest.

In PubChem BioAssay (NCI) one finds growth inhibition data, which are given here for eight molecules.

Experiment [1] in a line: NCI Yeast Anticancer Drug Screen. Data for the rad50 strain (AID 155).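 Note: 0% = growth of vehicle-only cultures of the same strain.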 The following applies: S. cerevisiae rad50 strain growth inhibition, active compounds read high. In short, it runs like this:
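Vehicle-treated cultures provide the reference for the growth inhibition reported for compound-exposed, repair-deficient yeast.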

Experiment [2] can be described thus: NCI Yeast Anticancer Drug Screen. Data for the mec2-1 strain (AID 157). The following applies: S. cerevisiae mec2-1 strain, active compounds read high. In short, it runs like this: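 Vehicle-treated cultures served as reference for growth inhibition of compound-exposed mec2-1 yeast.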
Experiment [3] in a line: NCI Yeast Anticancer Drug Screen. Data for the sgs1 mgt1 strain (AID 161).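 Note: 0% = growth of cultures given vehicle only.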 The following applies: S. cerevisiae sgs1 mgt1 strain, active compounds read high. In outline: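 Mutant yeast exposed to compound; growth scored against vehicle-only wells.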
Experiment [4] can be described thus: NCI Yeast Anticancer Drug Screen. Data for the cln2 rad14 strain (AID 165).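 Note: 0% = growth equal to vehicle treated cultures.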 The note with it: S. cerevisiae cln2 rad14 strain, active compounds read high. In outline:
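Each compound was tested on cln2 rad14 yeast. Inhibition of growth was calculated against vehicle-exposed controls.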

A short description of experiment [5]: NCI Yeast Anticancer Drug Screen. Data for the bub3 strain (AID 167). The following applies: S. cerevisiae bub3 mutant strain, active compounds read high. In outline: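 Mutant yeast screening strain plus compound; vehicle-treated cultures serve as the 0% inhibition reference.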
A short description of experiment [6]: NCI Yeast Anticancer Drug Screen. Data for the mlh1 rad18 strain (AID 175). The following applies: S. cerevisiae mlh1 rad18 strain growth inhibition, active compounds read high. In short, it runs like this: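 Vehicle-treated cultures served as the reference for growth inhibition in a yeast strain carrying DNA damage repair alterations exposed to each compound.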
Setting [7] is: at 5.0 µM (retest, dose inferred, filed as 0.5).
Setting [8] is: at 50.0 µM (retest, dose inferred, filed as 5.0).

With `CC(CCC(=O)O)[C@H]1CCC2[C@H]3C(CC[C@@]21C)[C@@]1(C)CCC(O)C[C@H]1C[C@@H]3O` (some centres undefined), the growth inhibition is -11% in experiment [1] (setting [7]); 46% in experiment [1] (setting [8]); 75.1% (active) in experiment [1] (at 50.0 µM); -13% in experiment [2] (setting [7]); 56% in experiment [2] (setting [8]); 73.2% (active) in experiment [2] (at 50.0 µM). Moreover, the growth inhibition was -10% in experiment [3] (setting [7]); 60% in experiment [3] (setting [8]); 79.3% (active) in experiment [3] (at 50.0 µM); 2% in experiment [4] (setting [7]); 73% (active) in experiment [4] (setting [8]); 73% (active) in experiment [4] (at 50.0 µM). Further, the growth inhibition in experiment [5] (setting [7]) was -13%; in experiment [5] (setting [8]), 86% (active); in experiment [5] (at 50.0 µM), 56.1%; in experiment [6] (setting [7]), -26%; in experiment [6] (setting [8]), 76% (active); in experiment [6] (at 50.0 µM), 71.6% (active).
Regarding `Clc1nn2nnnc2c2ccccc12`, the growth inhibition in experiment [1] (setting [7]) was -133%; in experiment [1] (setting [8]) it was 87% (active); in experiment [1] (at 50.0 µM), 80.2% (active); in experiment [2] (setting [7]) it was -35%; in experiment [2] (setting [8]), 82% (active); in experiment [2] (at 50.0 µM) it was 81.2% (active). In addition, the growth inhibition in experiment [3] (setting [7]) was -46%; in experiment [3] (setting [8]), 65%; in experiment [3] (at 50.0 µM), 51.5%; in experiment [4] (setting [7]), -51%; in experiment [4] (setting [8]), 24%; in experiment [4] (at 50.0 µM), -31.6%. Moreover, the growth inhibition in experiment [5] (setting [7]) was -51%; in experiment [5] (setting [8]), 77% (active); in experiment [5] (at 50.0 µM), 65%; in experiment [6] (setting [7]), -102%; in experiment [6] (setting [8]), 74% (active); in experiment [6] (at 50.0 µM) it was 73.8% (active).
For the molecule `O=C1CC(O)CC(=O)C1=C(O)CCCCCCCCCCc1ccccc1` (centres undefined), the growth inhibition in experiment [1] (setting [7]) was 25%; in experiment [1] (setting [8]), 41%; in experiment [1] (at 50.0 µM) it was 66.4%; in experiment [2] (setting [7]) it was 25%; in experiment [2] (setting [8]), 39%; in experiment [2] (at 50.0 µM), 85.3% (active). The growth inhibition in experiment [3] (setting [7]) is 36%; in experiment [3] (setting [8]), 57%; in experiment [3] (at 50.0 µM), 74.2% (active); in experiment [4] (setting [7]), 24%; in experiment [4] (setting [8]) it was 33%; in experiment [4] (at 50.0 µM), 81.5% (active). In addition, the growth inhibition in experiment [5] (setting [7]) is 30%; in experiment [5] (setting [8]), 54%; in experiment [5] (at 50.0 µM), 85.7% (active); in experiment [6] (setting [7]) it was 40%; in experiment [6] (setting [8]) it was 62%; in experiment [6] (at 50.0 µM), 65.8%.
In the case of `CCCCCCCCCCCCCCCCN1CCSCC1`, the growth inhibition in experiment [1] (setting [7]) is 39%; in experiment [1] (setting [8]), 98% (active); in experiment [1] (at 50.0 µM), 98.3% (active); in experiment [2] (setting [7]), 45%; in experiment [2] (setting [8]), 99% (active); in experiment [2] (at 50.0 µM) it was 99% (active). Also, the growth inhibition was 65% in experiment [3] (setting [7]); 99% (active) in experiment [3] (setting [8]); 98.9% (active) in experiment [3] (at 50.0 µM); 23% in experiment [4] (setting [7]); 99% (active) in experiment [4] (setting [8]); 98.7% (active) in experiment [4] (at 50.0 µM). Also, the growth inhibition is 36% in experiment [5] (setting [7]); 99% (active) in experiment [5] (setting [8]); 99% (active) in experiment [5] (at 50.0 µM); 69% in experiment [6] (setting [7]); 99% (active) in experiment [6] (setting [8]); 98.7% (active) in experiment [6] (at 50.0 µM).
Consider `COc1c(O)ccc2c1CN1CCc3cc4c(cc3C1C2)OCO4` (centres undefined), for which the growth inhibition in experiment [1] (setting [7]) is 18%; in experiment [1] (setting [8]), 50%; in experiment [1] (at 50.0 µM), 65.9%; in experiment [2] (setting [7]) it was 9%; in experiment [2] (setting [8]), 21%; in experiment [2] (at 50.0 µM), 21.4%. Also, the growth inhibition in experiment [3] (setting [7]) is 9%; in experiment [3] (setting [8]), 65%; in experiment [3] (at 50.0 µM), 49.2%; in experiment [4] (setting [7]), 15%; in experiment [4] (setting [8]), 22%; in experiment [4] (at 50.0 µM), -16.2%. In addition, the growth inhibition in experiment [5] (setting [7]) is 6%; in experiment [5] (setting [8]), 60%; in experiment [5] (at 50.0 µM), 50.9%; in experiment [6] (setting [7]), 11%; in experiment [6] (setting [8]), 35%; in experiment [6] (at 50.0 µM), 72.2% (active).
On to `COc1ccc(C(O)/C(=N\NC(N)=S)c2nc3ccc([N+](=O)[O-])cc3[nH]c2=O)cc1OC` (centres undefined), for which the growth inhibition in experiment [1] (setting [7]) was 4%; in experiment [1] (setting [8]), 97% (active); in experiment [1] (at 50.0 µM), 66.1%; in experiment [2] (setting [7]), 1%; in experiment [2] (setting [8]), 99% (active); in experiment [2] (at 50.0 µM), 28.2%. The growth inhibition is 4% in experiment [3] (setting [7]); 97% (active) in experiment [3] (setting [8]); 20.6% in experiment [3] (at 50.0 µM); 1% in experiment [4] (setting [7]); 98% (active) in experiment [4] (setting [8]); 6.55% in experiment [4] (at 50.0 µM). The growth inhibition in experiment [5] (setting [7]) is 6%; in experiment [5] (setting [8]) it was 98% (active); in experiment [5] (at 50.0 µM) it was 22.7%; in experiment [6] (setting [7]), 0%; in experiment [6] (setting [8]), 97% (active); in experiment [6] (at 50.0 µM) it was 52.8%.
For the molecule `Cc1ccc(NC(Nc2ccc(C)cc2C)=C(/C=C(\Cl)[N+](=O)[O-])[N+](=O)[O-])c(C)c1`, the growth inhibition in experiment [1] (setting [7]) is 99% (active); in experiment [1] (setting [8]), 97% (active); in experiment [1] (at 50.0 µM), 96.6% (active); in experiment [2] (setting [7]), 99% (active); in experiment [2] (setting [8]), 97% (active); in experiment [2] (at 50.0 µM), 96.1% (active). Further, the growth inhibition in experiment [3] (setting [7]) is 99% (active); in experiment [3] (setting [8]), 97% (active); in experiment [3] (at 50.0 µM), 95.5% (active); in experiment [4] (setting [7]), 98% (active); in experiment [4] (setting [8]), 93% (active); in experiment [4] (at 50.0 µM), 93.2% (active). Also, the growth inhibition in experiment [5] (setting [7]) is 99% (active); in experiment [5] (setting [8]), 97% (active); in experiment [5] (at 50.0 µM), 96% (active); in experiment [6] (setting [7]), 99% (active); in experiment [6] (setting [8]), 96% (active); in experiment [6] (at 50.0 µM) it was 96.3% (active).
As for `Nc1nc2ccccc2cc1C(=O)O`, the growth inhibition is -162% in experiment [1] (setting [7]); -150% in experiment [1] (setting [8]); -2.25% in experiment [1] (at 50.0 µM); -49% in experiment [2] (setting [7]); -47% in experiment [2] (setting [8]); 19.3% in experiment [2] (at 50.0 µM). For the same molecule, the growth inhibition in experiment [3] (setting [7]) is -61%; in experiment [3] (setting [8]), -55%; in experiment [3] (at 50.0 µM) it was -7.95%; in experiment [4] (setting [7]), -54%; in experiment [4] (setting [8]) it was -48%; in experiment [4] (at 50.0 µM), 63.5%. The growth inhibition in experiment [5] (setting [7]) was -69%; in experiment [5] (setting [8]), -70%; in experiment [5] (at 50.0 µM), 12.5%; in experiment [6] (setting [7]), -140%; in experiment [6] (setting [8]) it was -107%; in experiment [6] (at 50.0 µM), 3.9%.
